Laboratory results taken from PubChem BioAssay AID1159580 (chemical genetic matrix, 2015).
“And” between values parts separate entries of the source, which are not always exact repeats. Equal entries are not always repeated. The campaign covered roughly 5,500 compounds. About 2,000 (36%) were called active. Inconclusive results (about 18%) are left out. No stated cut-off is given here; in the data, active means normalized growth mostly below about 0.91 (no sharp cut-off); inconclusive means no clear call, values can overlap the other calls; inactive means mostly above about 0.92. Some of the results follow.

Assay: chemical genetic growth profiling, strain panel (AID 1159580);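 further: tested at 20 µM; growth read once vehicle control cultures reached saturation at 30 °C; 1 = growth at the plate median or of vehicle wells; lower values mean less growth of the strain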
Conditions: growth OD

Measured: normalized growth

CC(=O)O[C@@H]1CC2C(C)(C)C(=O)C=C[C@]2(C)C2CC[C@]3(C)C(=CC(=O)O[C@H]3c3ccoc3)[C@@]21C (stereo partly drawn)
inactive: S. cerevisiae deletion strains, locus YAL013W, strain DEP1, hits give low values 0.996 | S. cerevisiae deletion strains, locus YAL021C, strain ccr4, hits give low values 1.01 | S. cerevisiae deletion strains, locus YAL026C, strain drs2, hits give low values 1.01 | S. cerevisiae deletion strains, locus YAL030W, strain snc1, hits give low values 1 | S. cerevisiae deletion strains, locus YBL061C, strain skt5, hits give low values 1.03 | S. cerevisiae deletion strains, locus YBR009C, strain hhf1, hits give low values 1.01 | S. cerevisiae deletion strains, locus YBR021W, strain FUR4, hits give low values 0.988 | S. cerevisiae deletion strains, locus YBR023C, strain chs3, hits give low values 1 | S. cerevisiae deletion strains, locus YBR171W, strain sec66, hits give low values 1.01 | S. cerevisiae deletion strains, locus YBR229C, strain ROT2, hits give low values 0.941 | S. cerevisiae deletion strains, locus YBR231C, strain swc5, hits give low values 0.998 | S. cerevisiae deletion strains, locus YBR279W, strain paf1, hits give low values 1.01 | S. cerevisiae deletion strains, locus YCL011C, strain gbp2, hits give low values 0.993 | S. cerevisiae deletion strains, locus YCL016C, strain dcc1, hits give low values 1.01 | S. cerevisiae deletion strains, locus YCL029C, strain bik1, hits give low values 0.977 | S. cerevisiae deletion strains, locus YCL069W, strain vba3, hits give low values 1 | S. cerevisiae deletion strains, locus YCR088W, strain abp1, hits give low values 1.01 | S. cerevisiae deletion strains, locus YDL005C, strain med2, hits give low values 0.995 | S. cerevisiae deletion strains, locus YDL035C, strain GPR1, hits give low values 0.964 | S. cerevisiae deletion strains, locus YDL040C, strain nat1, hits give low values 1 | S. cerevisiae deletion strains, locus YDL074C, strain BRE1, hits give low values 0.979 | S. cerevisiae deletion strains, locus YDL101C, strain DUN1, hits give low values 1 | S. cerevisiae deletion strains, locus YDL185W, strain tfp1, hits give low values 0.959 | S. cerevisiae deletion strains, locus YDL192W, strain arf1, hits give low values 0.978 | S. cerevisiae deletion strains, locus YDR001C, strain nth1, hits give low values 1.01 | S. cerevisiae deletion strains, locus YDR069C, strain doa4, hits give low values 1.02 | S. cerevisiae deletion strains, locus YDR101C, strain arx1, hits give low values 0.956 | S. cerevisiae deletion strains, locus YDR137W, strain rgp1, hits give low values 1.05 | S. cerevisiae deletion strains, locus YDR159W, strain sac3, hits give low values 1.01 | S. cerevisiae deletion strains, locus YDR162C, strain NBP2, hits give low values 0.988 | S. cerevisiae deletion strains, locus YDR195W, strain ref2 0.968 | S. cerevisiae deletion strains, locus YDR297W, strain sur2, hits give low values 0.992 | S. cerevisiae deletion strains, locus YDR318W, strain mcm21, hits give low values 0.983 | S. cerevisiae deletion strains, locus YDR334W, strain swr1, hits give low values 1.01 | S. cerevisiae deletion strains, locus YDR335W, strain msn5, hits give low values 1.01 | S. cerevisiae deletion strains, locus YDR388W, hits give low values 0.983 | S. cerevisiae deletion strains, locus YDR392W, strain spt3, hits give low values 1.01 | S. cerevisiae deletion strains, locus YDR502C, strain sam2, hits give low values 1.02 | S. cerevisiae deletion strains, locus YEL003W, strain gim4, hits give low values 1.01 | S. cerevisiae deletion strains, locus YEL037C, strain rad23, hits give low values 1 | S. cerevisiae deletion strains, locus YEL061C, strain CIN8 (second series), hits give low values 1.01 | S. cerevisiae deletion strains, locus YER015W, strain faa2, hits give low values 1.01 | S. cerevisiae deletion strains, locus YER016W, strain bim1, hits give low values 1.01 | S. cerevisiae deletion strains, locus YER110C, hits give low values 0.966 | S. cerevisiae deletion strains, locus YER111C, strain swi4, hits give low values 1.01 | S. cerevisiae deletion strains, locus YER155C, strain BEM2 (second series), hits give low values 1 | S. cerevisiae deletion strains, locus YER155C, strain BEM2, hits give low values 0.989 | S. cerevisiae deletion strains, locus YER167W, strain BCK2, hits give low values 0.975 | S. cerevisiae deletion strains, locus YFR010W, strain ubp6, hits give low values 1.01 | S. cerevisiae deletion strains, locus YGL078C, strain dbp3, hits give low values 1.02 | S. cerevisiae deletion strains, locus YGL086W, strain mad1, hits give low values 0.992 | S. cerevisiae deletion strains, locus YGL167C, strain pmr1, hits give low values 1 | S. cerevisiae deletion strains, locus YGL173C, strain kem1, hits give low values 1 | S. cerevisiae deletion strains, locus YGL227W, strain vid30, hits give low values 1.01 | S. cerevisiae deletion strains, locus YGL240W, strain doc1, hits give low values 1 | S. cerevisiae deletion strains, locus YGL248W, strain PDE1, hits give low values 1.01 | S. cerevisiae deletion strains, locus YGL253W, strain hxk2, hits give low values 0.998 | S. cerevisiae deletion strains, locus YGR135W, strain pre9, hits give low values 1.1 | S. cerevisiae deletion strains, locus YGR252W, strain gcn5, hits give low values 1.04 | S. cerevisiae deletion strains, locus YHR013C, strain ard1, hits give low values 0.988 | S. cerevisiae deletion strains, locus YHR027C, strain rpn1, hits give low values 0.993 | S. cerevisiae deletion strains, locus YHR030C, strain SLT2, hits give low values 1.02 | S. cerevisiae deletion strains, locus YHR079C, strain IRE1 (second series), hits give low values 0.982 | S. cerevisiae deletion strains, locus YHR079C, strain IRE1, hits give low values 0.997 | S. cerevisiae deletion strains, locus YHR094C, strain hxt1, hits give low values 0.969 | S. cerevisiae deletion strains, locus YHR129C, strain ARP1, hits give low values 0.993 | S. cerevisiae deletion strains, locus YHR142W, strain chs7, hits give low values 1.04 | S. cerevisiae deletion strains, locus YHR200W, strain rpn10, hits give low values 0.994 | S. cerevisiae deletion strains, locus YIL066C, strain RNR3, hits give low values 0.956 | S. cerevisiae deletion strains, locus YIL073C, strain SPO22, hits give low values 0.989 | S. cerevisiae deletion strains, locus YIL125W, strain kgd1, hits give low values 0.981 | S. cerevisiae deletion strains, locus YIR030C, strain dcg1, hits give low values 0.987 | S. cerevisiae deletion strains, locus YJL092W, strain hpr5, hits give low values 1 | S. cerevisiae deletion strains, locus YJL095W, strain BCK1 (second series), hits give low values 0.999 | S. cerevisiae deletion strains, locus YJL095W, strain BCK1, hits give low values 1.06 and 1.03 | S. cerevisiae deletion strains, locus YJL115W, strain asf1, hits give low values 1 | S. cerevisiae deletion strains, locus YJL129C, strain trk1, hits give low values 1.02 | S. cerevisiae deletion strains, locus YJL134W, strain LCB3, hits give low values 0.97 | S. cerevisiae deletion strains, locus YJL154C, strain vps35, hits give low values 1 | S. cerevisiae deletion strains, locus YJL164C, strain tpk1, hits give low values 1 | S. cerevisiae deletion strains, locus YJL166W, strain qcr8, hits give low values 1 | S. cerevisiae deletion strains, locus YJL168C, strain set2, hits give low values 0.995 | S. cerevisiae deletion strains, locus YJL187C, strain SWE1 (second series), hits give low values 1.03 | S. cerevisiae deletion strains, locus YJR066W, strain TOR1, hits give low values 0.96 | S. cerevisiae deletion strains, locus YKL009W, strain mrt4, hits give low values 0.986 | S. cerevisiae deletion strains, locus YKL068W, hits give low values 0.992 | S. cerevisiae deletion strains, locus YKL085W, strain MDH1 (second series), hits give low values 0.996 | S. cerevisiae deletion strains, locus YKL085W, strain MDH1, hits give low values 0.996 | S. cerevisiae deletion strains, locus YKL160W, strain elf1, hits give low values 1.01 | S. cerevisiae deletion strains, locus YKR001C, strain vps1, hits give low values 0.985 | S. cerevisiae deletion strains, locus YKR026C, strain gcn3, hits give low values 1.01 | S. cerevisiae deletion strains, locus YKR091W, strain srl3, hits give low values 1 | S. cerevisiae deletion strains, locus YLL001W, strain dnm1, hits give low values 1.01 | S. cerevisiae deletion strains, locus YLL026W, hits give low values 1.02 | S. cerevisiae deletion strains, locus YLL041C, strain sdh2, hits give low values 1.02 | S. cerevisiae deletion strains, locus YLR027C, strain aat2, hits give low values 1.01 | S. cerevisiae deletion strains, locus YLR039C, strain RIC1, hits give low values 0.971 | S. cerevisiae deletion strains, locus YLR058C, strain SHM2, hits give low values 0.981 | S. cerevisiae deletion strains, locus YLR102C, strain apc9, hits give low values 0.974 | S. cerevisiae deletion strains, locus YLR113W, strain HOG1, hits give low values 0.962 | S. cerevisiae deletion strains, locus YLR221C, strain rsa3, hits give low values 1 | S. cerevisiae deletion strains, locus YLR258W, strain gsy2, hits give low values 1 | S. cerevisiae deletion strains, locus YLR262C, strain YPT6 (second series), hits give low values 1.01 | S. cerevisiae deletion strains, locus YLR268W, strain sec22, hits give low values 0.964 | S. cerevisiae deletion strains, locus YLR320W, strain mms22, hits give low values 1.01 | S. cerevisiae deletion strains, locus YLR342W, strain FKS1 (second series), hits give low values 1 | S. cerevisiae deletion strains, locus YLR342W, strain FKS1, hits give low values 0.999 | S. cerevisiae deletion strains, locus YLR357W, strain rsc2, hits give low values 1.03 | S. cerevisiae deletion strains, locus YLR370C, strain arc18, hits give low values 1.02 | S. cerevisiae deletion strains, locus YLR371W, strain rom2, hits give low values 0.967 | S. cerevisiae deletion strains, locus YLR384C, strain iki3, hits give low values 1.02 | S. cerevisiae deletion strains, locus YLR418C, strain cdc73, hits give low values 1.04 | S. cerevisiae deletion strains, locus YML016C, strain PPZ1, hits give low values 0.973 | S. cerevisiae deletion strains, locus YML032C, strain rad52, hits give low values 0.966 | S. cerevisiae deletion strains, locus YML120C, strain ndi1, hits give low values 0.993 | S. cerevisiae deletion strains, locus YML124C, strain tub3, hits give low values 0.989 | S. cerevisiae deletion strains, locus YMR058W, strain fet3, hits give low values 1 | S. cerevisiae deletion strains, locus YMR078C, strain ctf18, hits give low values 0.983 | S. cerevisiae deletion strains, locus YMR125W, strain sto1, hits give low values 0.999 | S. cerevisiae deletion strains, locus YMR129W, hits give low values 1 | S. cerevisiae deletion strains, locus YMR205C, strain PFK2, hits give low values 1 | S. cerevisiae deletion strains, locus YMR223W, strain ubp8, hits give low values 1.01 | S. cerevisiae deletion strains, locus YMR231W, strain pep5, hits give low values 1.01 | S. cerevisiae deletion strains, locus YMR307W, strain GAS1, hits give low values 0.896 | S. cerevisiae deletion strains, locus YNL067W, strain RPL9B, hits give low values 1.04 | S. cerevisiae deletion strains, locus YNL071W, strain lat1, hits give low values 1.01 | S. cerevisiae deletion strains, locus YNL153C, strain GIM3, hits give low values 1.02 | S. cerevisiae deletion strains, locus YNL183C, strain NPR1, hits give low values 0.993 | S. cerevisiae deletion strains, locus YNL209W, strain ssb2, hits give low values 0.991 | S. cerevisiae deletion strains, locus YNL233W, strain BNI4, hits give low values 1.02 | S. cerevisiae deletion strains, locus YNL248C, strain rpa49, hits give low values 1.02 | S. cerevisiae deletion strains, locus YNL250W, strain rad50, hits give low values 0.994 | S. cerevisiae deletion strains, locus YNL271C, strain bni1, hits give low values 0.988 | S. cerevisiae deletion strains, locus YNL298W, strain CLA4, hits give low values 0.963 | S. cerevisiae deletion strains, locus YNL307C, strain MCK1, hits give low values 0.991 | S. cerevisiae deletion strains, locus YNL322C, strain KRE1 (second series), hits give low values 1 | S. cerevisiae deletion strains, locus YNR049C, strain mso1, hits give low values 1.02 | S. cerevisiae deletion strains, locus YNR052C, strain pop2, hits give low values 1.02 | S. cerevisiae deletion strains, locus YOL006C, strain TOP1, hits give low values 0.97 | S. cerevisiae deletion strains, locus YOL012C, strain htz1 0.746 | S. cerevisiae deletion strains, locus YOL147C, strain pex11, hits give low values 0.982 | S. cerevisiae deletion strains, locus YOR001W, strain rrp6, hits give low values 1.01 | S. cerevisiae deletion strains, locus YOR061W, strain CKA2, hits give low values 0.948 | S. cerevisiae deletion strains, locus YOR069W, strain VPS5, hits give low values 0.992 | S. cerevisiae deletion strains, locus YOR070C, strain gyp1, hits give low values 1.02 | S. cerevisiae deletion strains, locus YOR080W, strain dia2, hits give low values 0.995 | S. cerevisiae deletion strains, locus YOR083W, strain WHI5, hits give low values 1 | S. cerevisiae deletion strains, locus YOR106W, strain vam3, hits give low values 1.01 | S. cerevisiae deletion strains, locus YOR136W, strain idh2, hits give low values 0.986 | S. cerevisiae deletion strains, locus YOR144C, strain elg1, hits give low values 0.979 | S. cerevisiae deletion strains, locus YOR184W, strain ser1, hits give low values 0.935 | S. cerevisiae deletion strains, locus YOR231W, strain MKK1, hits give low values 1.03 | S. cerevisiae deletion strains, locus YOR265W, strain rbl2, hits give low values 1.03 | S. cerevisiae deletion strains, locus YOR270C, strain vph1, hits give low values 1.07 | S. cerevisiae deletion strains, locus YOR290C, strain snf2, hits give low values 0.996 | S. cerevisiae deletion strains, locus YOR316C, strain cot1, hits give low values 0.981 | S. cerevisiae deletion strains, locus YPL051W, strain arl3, hits give low values 1.01 | S. cerevisiae deletion strains, locus YPL078C, strain atp4, hits give low values 1 | S. cerevisiae deletion strains, locus YPL106C, strain sse1, hits give low values 0.986 | S. cerevisiae deletion strains, locus YPL240C, strain hsp82, hits give low values 1 | S. cerevisiae deletion strains, locus YPL241C, strain CIN2, hits give low values 0.981 | S. cerevisiae deletion strains, locus YPL256C, strain CLN2, hits give low values 1 | S. cerevisiae deletion strains, locus YPR119W, strain clb2, hits give low values 0.988 | S. cerevisiae deletion strains, locus YPR141C, strain kar3, hits give low values 0.992 | S. cerevisiae deletion strains, locus YPR163C, strain tif3, hits give low values 0.971 | S. cerevisiae deletion strains, locus YPR167C, strain met16, hits give low values 0.997 | S. cerevisiae deletion strains, strain wtn01, hits give low values 0.961 | S. cerevisiae strains, strain wild type, hits give low values 0.97
